Screens as filed in PubChem BioAssay.
Ba CapD inh = inhibitors of Bacillus anthracis CapD enzyme; purified CapD enzyme, fluorescence intensity read-out; hits give low values; z-score (test concentration not listed); 140,000 tested, 0.23% active; AID 492967; in the data active = z-score mostly below about -2.9, no sharp cut-off; inactive = mostly above about -1.9
AID504770 = growth inhibitors of E. coli YBA685 in a screen for V. cholerae RctB (chromosome II replication) inhibitors; E. coli YBA685 rctB-dependent plasmid, OD600 growth, 3 h; hits give low values; z-score (concentration not given with the values); 130,000 tested, 0.27% active; AID 504770; in the data active = z-score below about -2, passing the limit was not always enough
* hit, by the source's call; nt = no result shown. Rows were chosen to be rich in hits. Some 0.4% of all compounds tested hit in one or more screens of this group.

SMILES	Ba CapD inh	AID504770
CCN1CSC(=S)N(CC)C1	0.22	-2.5*
COc1cccc(NC(=O)c2ccc(Cl)cc2)c1	-0.26	0.5
Cc1cc(C(=O)NNC(=O)CC2C3CCC(C)(C2O)C3(C)C)n[nH]1 (centres undefined)	-0.33	nt
O=C1NC(=S)N(c2ccccc2)C(=O)/C1=C\c1ccoc1	-5.7*	-0.75
CC(=O)Oc1ccc(C2Nc3ccc(C(=O)O)cc3C3C=CCC32)c(OC(C)=O)c1 (centres undefined)	-4.4*	nt
COC(CNC(=O)c1ccc(/C=C2\Sc3ccccc3N(Cc3ccc(F)cc3)C2=O)cc1)OC	-8.5*	-0.1
O=S1(=O)CCC(NC(=S)SCCOc2ccccc2OCCO)C1 (centres undefined)	nt	-3*
CNC1(C#N)CCC(C)CC1 (centres undefined)	nt	-2.3*
c1ccc(-c2noc(-c3ccccc3)n2)cc1	0.24	1.3
CCOC(=O)c1sc2ncnc(N3CCc4ccccc4C3)c2c1C	0.51	-0.4
O=C(COc1ccccc1)NCc1nc(-c2ccccc2)no1	-0.51	0.1
Cc1ccc2[nH]c3c(c2c1)CCCC3=NCCO	4.6	0.2
c1ccc(CC(NCc2c[nH]c3ccccc23)c2ccccc2)cc1 (centres undefined)	-0.08	-3.1*
O=C(CN=C1NS(=O)(=O)c2ccccc21)N1CCC(c2nc3ccccc3s2)CC1	nt	0.4
CSc1ccc(C=C(C#N)C#N)cc1	-0.67	nt
CN(C)/C=C/C(=O)c1ccccc1	-4.9*	-1.1
O=C(O)c1cc2cccc([N+](=O)[O-])c2[nH]1	-4.6*	nt
CC(C)S(=O)(=O)C1=NSC2=NC(=O)/C(=C\c3ccco3)C(=N)N21	-3.8*	0
CCCNC(=O)c1nc(-c2ccc(Cl)cc2)n2c1CCCCC2	0.37	1.8
O=C(c1ccc2c(c1)OCO2)c1cc2ccc(O)cc2oc1=O	-3.9	-0.3
CN1C(=O)c2ccccc2C(C(=O)NC2CC2)C1c1cn(C)c2ccccc12 (centres undefined)	0.45	0.55
Cc1ccc2c(=O)cc(-c3ccc(F)cc3)oc2c1	-0.21	-0.05
CNS(=O)(=O)c1cn(CC(=O)N2CCc3ccccc32)cc1S(=O)(=O)NC	0.54	0.65
CCC(Sc1nc2ncccc2o1)C(=O)Nc1ccccc1C(F)(F)F (centres undefined)	-1.3	0.05
O=C1CCCC2=C1C(c1ccco1)c1c([nH]n(-c3ccccc3)c1=O)N2 (centres undefined)	-2.6	0.1
SMILES	Ba CapD inh	AID504770
COC(=O)c1ccc(Br)o1	0.41	nt
O=C(CNc1ccccc1C(=O)O)c1ccccc1	18	nt
N=C1S/C(=C/c2ccc(-c3ccccc3[N+](=O)[O-])o2)C(=O)N1c1nonc1N	-1.5	nt
CC(=O)Oc1ccc(N2C(=O)C3C4C=CC(O4)C3C2=O)cc1 (centres undefined)	-0.85	1.1
COc1ccc(C(=O)CSc2nnc(-c3ccco3)c(-c3ccco3)n2)cc1	0.2	0.75
O=C(Nc1ccc(N2CCOCC2)cc1)Nc1ccc2nc(-c3ccco3)c(-c3ccco3)nc2c1	-3.7	-0.65
CCC(=O)NC(c1c(C)[nH]n(-c2ccccc2)c1=O)(C(F)(F)F)C(F)(F)F	-0.055	-3.2*
Cc1nc(-c2ccc(C(F)(F)F)cc2)sc1C(=O)NNC(=O)OCCC1=CCC2CC1C2(C)C (centres undefined)	3.1	nt
CCCCN1COc2c(cc(Cl)c3cccnc23)C1	-0.17	-5.8*
N/C(=N\OC(=O)c1ccc(Br)o1)c1ccncc1	0.17	-2.4*
CCc1ccc(-n2c(=S)sc3c(=O)[nH]c(SCC4OCCO4)nc32)cc1	-1.5	nt
O=C1c2ccccc2CC(=O)c2sccc21	-6.8*	nt
CC(C)c1cc(N)on1	nt	-2.2*
COC(=O)c1nc(S(C)(=O)=O)ncc1Cl	nt	-2.7*
CCOC(=O)Cc1nnc(SCc2ccc(C#N)cc2)n1Cc1ccco1	nt	0.05
CC(O)c1nc2ccccc2s1 (centres undefined)	nt	-0.55
N#CC(C#N)=NNc1ccccc1C(N)=O	-6*	-3.6*
CC(=O)Oc1ccc(N(C(C)=O)S(=O)(=O)c2ccccc2)cc1	-4.2*	-0.75
CC(C)=NNc1nc(Cl)c(C#N)c(Cl)c1Cl	-0.61	-0.6
COc1ccccc1-n1c(C)nc(=O)c(-c2ccccc2)c1C	-0.42	-0.95
N#CCC(=O)Nc1ccccc1Oc1ccccc1	0.16	-0.15
Cc1ccc(S(=O)(=O)N2CCCN(C)CC2)cc1	0.15	-3.9*
COCc1c(CSSCc2cnc(C)c(O)c2COC)cnc(C)c1O	nt	-0.45
O=S(=O)(NCC1(N2CCCCC2)CCCCC1)c1cccs1	nt	0.45
FC(F)(F)c1cccc(CN2CCSCC2)c1	0.41	-0.3
SMILES	Ba CapD inh	AID504770
O=C(O)c1ccccc1O	-0.4	1.4
O=C(N/C(=C\c1ccco1)C(=O)N1CCN(C/C=C/c2ccccc2)CC1)c1ccccc1	-0.52	nt
Cc1cccc(C(=O)N2N=C(C3CCCCC3)CC2(O)C(F)(F)F)c1 (centres undefined)	0.38	nt
CCCN1C(=O)CCS(=O)(=O)c2ccccc21	nt	-0.05
Cc1c(C(=O)O)sc2nc(C(F)(F)F)nn12	0.15	-1.1
O=C(CSc1nnc(Cn2nnc3ccccc32)o1)N1c2ccccc2CCc2ccccc21	nt	-0.2
NC(=O)c1c(NC(=O)CN2C(=O)S/C(=C\c3ccc(F)cc3)C2=O)sc2c1CCCC2	0.24	nt
CC(=O)NC1=CC(=O)c2nonc2C1=O	3.2	-9.2*
CC(OC(=O)c1cc(S(=O)(=O)N(C)C)ccc1N1CCCC1)C(=O)N1CCc2ccccc21 (centres undefined)	nt	-3*
Nc1cc(-c2ccccc2)nc2ccccc12	21	-0.35
Cc1ccc(-n2nc(C(=O)NC(C)CCc3ccccc3)c3c4ccccc4n(C)c3c2=O)cc1 (centres undefined)	17	-2.8*
O=C(O)CCC(=O)c1ccc(Br)cc1	-1.3	-3.1*
CCCCOc1ccc(Sc2nc(C)cc(C)n2)cc1	-0.25	nt
O=S1(=O)CCN(Cc2cccs2)CC1	0.61	nt
Cc1cc(C)n(C(=O)CSc2ccc(C(C)(C)C)cc2)n1	-0.05	-0.1
Cc1nc(-c2ccc(C(F)(F)F)cc2)sc1C(=O)NNC(=O)OCC(C)NC(=O)OC(C)(C)C (centres undefined)	11	nt
O=C1CCCc2cc(S(=O)(=O)N3CCCC(C(=O)NC4CCCC4)C3)ccc2N1 (centres undefined)	0.78	0.45
N#Cc1c(N)[n+]([O-])c2ccccc2[n+]1[O-]	-1.2	-4.4*
CCCNC(=O)CN	nt	1.8
COc1cc(/C=C2\C(=O)NC(=S)N(c3ccc(Cl)cc3)C2=O)cc([N+](=O)[O-])c1O	-2.8	nt
O=C(O)CC/C(=N\Nc1ccc([N+](=O)[O-])cc1)c1ccccc1	-3.6*	nt
O=C1c2cccc3cccc(c23)C(=O)N1c1ccc2c(c1)OCO2	0.46	1.7
CC1CC(C)CN(S(=O)(=O)c2ccc3[nH]cc(C(=O)N(Cc4ccco4)CC4CCCO4)c(=O)c3c2)C1 (centres undefined)	0.92	nt
